Data from the supplement of paper PMC12340641.
Structures can show the parent of a compound that is named as a salt.

System: HEK293FT dCK*-only
Assay: relative growth in counter assay (no AraC = 100%, AraC + DMSO = 0%); higher = more growth rescue independent of IKZF1
Conditions: compound concentration: 5 uM; AraC concentration: 0.3 uM; overnight pretreatment + 4 days AraC
Method in brief: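 For this counter assay, relative growth was normalised on each plate to two kinds of reference wells. HEK293FT cells expressing only an engineered kinase construct (300/well, 384-well) were treated with 5 μM compound 2 h after seeding, then after overnight at 37 °C with a nucleoside suicide substrate at 0.3 μM plus medium for 4 days. On day 5, Hoechst 33342-stained nuclei were counted by imaging, taking wells without suicide substrate as 100% and substrate plus vehicle as 0%.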

Row | Compound | relative growth in counter assay
1 | COc1ccc(C2CC(c3c(O)cc(C)oc3=O)=NCCS2)c(OC)c1 (stereo unspecified) | -32.5%
2 | NC(=O)N1c2ccccc2CC(=O)c2ccccc21 | 5.74%
3 | O=C1N(c2ccccc2)c2ccccc2C1(Cc1ccncc1)Cc1ccncc1 [linopirdine] | -2.22%
4 | CC1=C(/C=C/C(C)=C/C=C/C(C)=C/C=C/C=C(C)/C=C/C=C(C)/C=C/C2=C(C)CCCC2(C)C)C(C)(C)CCC1 | -13.6%
5 | O=C1[C@H]2CCCC[C@H]2C(=O)N1CCCCN1CCN(c2nsc3ccccc23)CC1 [Perospirone] | 19.5%
6 | C=C1/C(=C\C=C2/CCC[C@]3(C)[C@@H]([C@H](C)/C=C/[C@H](C)C(C)(C)O)CC[C@@H]23)C[C@@H](O)C[C@@H]1O [Ercalcitriol] | 19.8%
7 | CCCCC1C(=O)N(c2ccccc2)N(c2ccc(O)cc2)C1=O (stereo unspecified) | -34.9%
8 | Nc1cc(N2CCCCC2)nc(N)[n+]1[O-] | -5.79%
9 | CCCCC(CC)C/N=C(\N)N/C(N)=N/CCCCCC/N=C(\N)N/C(N)=N/CC(CC)CCCC (stereo unspecified) [Alexidine dihydrochloride] | -34.4%
10 | CC(C)[C@H]1c2ccc(F)cc2CC[C@@]1(CCN(C)CCCc1nc2ccccc2[nH]1)OC(=O)C1CC1 | -31.9%
11 | CC(=O)Nc1cccc(Nc2ncnc(N3CCC(OCc4ccc(OC(F)(F)F)cc4)CC3)n2)c1C | -5.23%
12 | CO[C@H]1CC(O[C@@H]2/C(C)=C/C[C@@H]3C[C@@H](C[C@]4(CC[C@H](C)[C@@H](C5CCCCC5)O4)O3)OC(=O)[C@@H]3C=C(C)/C(=N/O)[C@H]4OC/C(=C\C=C\[C@@H]2C)[C@]43O)O[C@@H](C)C1O (stereo partly specified) | 10.4%
13 | CC[C@H](CO)Nc1nc(Nc2cccc(-c3ccccn3)c2)c2ncn(C(C)C)c2n1 | -0.26%
14 | CCCCCCCCCCCCCCCC[N+](C)(C)C | -33.4%
15 | O=c1n(CC2CO2)c(=O)n(CC2CO2)c(=O)n1CC1CO1 (stereo unspecified) [Triglycidyl isocyanurate] | -31.7%
16 | Cc1cccc(Nc2nc(-c3ccncc3)cs2)c1 | -8.26%
17 | CCCCCCCCCCCCC[N+](C)(C)Cc1ccccc1 | -14.8%
18 | CN1CCN(CCCN2c3ccccc3Sc3ccc(Cl)cc32)CC1 | 4.19%
19 | CCC(=O)N1CCN(c2ccc(-n3c(=O)ccc4cnc5ccc(-c6cnc7ccccc7c6)cc5c43)cc2C(F)(F)F)CC1 [Torin 1] | -27.5%

Row | Compound | relative growth in counter assay
20 | OCCN1CCN(CCCN2c3ccccc3Sc3ccc(Cl)cc32)CC1 | 3.78%
21 | Oc1ccc(/C=C/c2cc(O)cc(O)c2)cc1 [Resveratrol] | 5.43%
22 | COC(=O)C1=C(C)NC(C)=C([N+](=O)[O-])C1c1ccccc1C(F)(F)F (racemic) | -7.91%
23 | N#Cc1ccc(O[C@H]2CC[C@H](NC(=O)c3ccc(N4CCC(CN5CCN(c6cc7c(cc6F)C(=O)N(C6CCC(=O)NC6=O)C7=O)CC5)CC4)nn3)CC2)cc1Cl (stereo partly specified) | 6.3%
24 | Cc1ccccc1N=Nc1ccc(N=Nc2c(O)ccc3ccccc23)c(C)c1 [Solvent Red 24] | -1.17%
25 | O=C(CCCCCCC(O)=NO)Nc1ccccc1 [Vorinostat] | -31.4%
26 | CC(C)(C)C1CCc2c(sc(NC(=O)c3ccco3)c2C(=O)O)C1 (stereo unspecified) | -8.81%
27 | Nc1nc(=O)n([C@H]2C[C@H](O)[C@@H](CO)O2)cc1F [5-Fluoro-2'-deoxycytidine] | -26.3%
28 | CC(=O)N(O)[C@@H]1c2cc(C#N)ccc2OC(C)(C)[C@H]1O | -4.7%
29 | CCNC(=O)Nc1ccc(-c2nc3c(c(N4CCOC[C@@H]4C)n2)CCN(C2COC2)C3)cc1 | -31.5%
30 | CCN(CC)CCCCC(NC(=O)c1ccc([N+](=O)[O-])cc1)c1ccccc1 (stereo unspecified) [nibentan] | 11.1%
31 | O=C(c1ccc(Nc2nccc(-c3cc4ccccc4s3)n2)cc1)N1CCC(N2CCCC2)CC1 | -35.2%
32 | Cc1noc(C)c1-c1ccc(-c2cc(C(N)=O)c(NC(N)=O)s2)c(O[C@H]2CCNC2)c1 | 4.03%
33 | CCCCCCCCCCCCCCCC[N+](C)(C)Cc1ccccc1 [Benzyldimethylhexadecylammonium chloride hydrate] | -20.7%
34 | O=[N+]([O-])c1ccc(O)c2ncccc12 | -14.6%
35 | OCCN1CCN(CCCN2c3ccccc3Sc3ccc(C(F)(F)F)cc32)CC1 | 12%
36 | CC(=O)Nc1ncc([N+](=O)[O-])s1 | 5.87%
37 | COC(=O)/C=C/c1cc(O)ccc1O [erbstatin-analog] | -32.8%
38 | Cc1ccc(S(=O)(=O)NC(=O)NN2CC3CCCC3C2)cc1 (stereo unspecified) | 3.82%

System: HEK293FT dCK*-IKZF1
Assay: relative growth recovery (pomalidomide 10 uM = 100%, DMSO = 0%); higher = more growth rescue (IKZF1 fusion degradation)
Conditions: compound concentration: 5 uM; AraC concentration: 0.3 uM; overnight pretreatment + 4 days AraC
Method in brief: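 On day 5, whole-well imaging was used to count Hoechst 33342-stained nuclei of HEK293FT cells stably carrying a deoxycytidine kinase–IKZF1 fusion. These cells had received 5 μM compound 2 h after seeding, followed after overnight at 37 °C by a nucleoside suicide substrate at 0.3 μM plus medium for 4 days. Growth recovery was normalised on each plate against a reference degrader and vehicle, which defined 100% and 0%, and values are duplicate means from separate days.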

Row | Compound | relative growth recovery
39 | COc1ccc(C2CC(c3c(O)cc(C)oc3=O)=NCCS2)c(OC)c1 (stereo unspecified) | -10.9%
40 | NC(=O)N1c2ccccc2CC(=O)c2ccccc21 | -1.02%
41 | O=C1N(c2ccccc2)c2ccccc2C1(Cc1ccncc1)Cc1ccncc1 [linopirdine] | -3.48%
42 | CC1=C(/C=C/C(C)=C/C=C/C(C)=C/C=C/C=C(C)/C=C/C=C(C)/C=C/C2=C(C)CCCC2(C)C)C(C)(C)CCC1 | -1.69%
43 | O=C1[C@H]2CCCC[C@H]2C(=O)N1CCCCN1CCN(c2nsc3ccccc23)CC1 [Perospirone] | 13.7%
44 | C=C1/C(=C\C=C2/CCC[C@]3(C)[C@@H]([C@H](C)/C=C/[C@H](C)C(C)(C)O)CC[C@@H]23)C[C@@H](O)C[C@@H]1O [Ercalcitriol] | 6.62%
45 | CCCCC1C(=O)N(c2ccccc2)N(c2ccc(O)cc2)C1=O (stereo unspecified) | -12.7%
46 | Nc1cc(N2CCCCC2)nc(N)[n+]1[O-] | -0.55%
47 | CCCCC(CC)C/N=C(\N)N/C(N)=N/CCCCCC/N=C(\N)N/C(N)=N/CC(CC)CCCC (stereo unspecified) [Alexidine dihydrochloride] | -13.3%
48 | CC(C)[C@H]1c2ccc(F)cc2CC[C@@]1(CCN(C)CCCc1nc2ccccc2[nH]1)OC(=O)C1CC1 | -9.29%
49 | CC(=O)Nc1cccc(Nc2ncnc(N3CCC(OCc4ccc(OC(F)(F)F)cc4)CC3)n2)c1C | 1.55%
50 | CO[C@H]1CC(O[C@@H]2/C(C)=C/C[C@@H]3C[C@@H](C[C@]4(CC[C@H](C)[C@@H](C5CCCCC5)O4)O3)OC(=O)[C@@H]3C=C(C)/C(=N/O)[C@H]4OC/C(=C\C=C\[C@@H]2C)[C@]43O)O[C@@H](C)C1O (stereo partly specified) | -2.14%
51 | CC[C@H](CO)Nc1nc(Nc2cccc(-c3ccccn3)c2)c2ncn(C(C)C)c2n1 | -2.95%
52 | CCCCCCCCCCCCCCCC[N+](C)(C)C | -11.7%
53 | O=c1n(CC2CO2)c(=O)n(CC2CO2)c(=O)n1CC1CO1 (stereo unspecified) [Triglycidyl isocyanurate] | -10.8%
54 | Cc1cccc(Nc2nc(-c3ccncc3)cs2)c1 | -0.535%
55 | CCCCCCCCCCCCC[N+](C)(C)Cc1ccccc1 | -5.53%
56 | CN1CCN(CCCN2c3ccccc3Sc3ccc(Cl)cc32)CC1 | 1.47%
57 | CCC(=O)N1CCN(c2ccc(-n3c(=O)ccc4cnc5ccc(-c6cnc7ccccc7c6)cc5c43)cc2C(F)(F)F)CC1 [Torin 1] | -10.5%

Row | Compound | relative growth recovery
58 | OCCN1CCN(CCCN2c3ccccc3Sc3ccc(Cl)cc32)CC1 | 4.08%
59 | Oc1ccc(/C=C/c2cc(O)cc(O)c2)cc1 [Resveratrol] | 2.06%
60 | COC(=O)C1=C(C)NC(C)=C([N+](=O)[O-])C1c1ccccc1C(F)(F)F (racemic) | -0.605%
61 | N#Cc1ccc(O[C@H]2CC[C@H](NC(=O)c3ccc(N4CCC(CN5CCN(c6cc7c(cc6F)C(=O)N(C6CCC(=O)NC6=O)C7=O)CC5)CC4)nn3)CC2)cc1Cl (stereo partly specified) | -0.69%
62 | Cc1ccccc1N=Nc1ccc(N=Nc2c(O)ccc3ccccc23)c(C)c1 [Solvent Red 24] | -0.495%
63 | O=C(CCCCCCC(O)=NO)Nc1ccccc1 [Vorinostat] | -10.3%
64 | CC(C)(C)C1CCc2c(sc(NC(=O)c3ccco3)c2C(=O)O)C1 (stereo unspecified) | -0.515%
65 | Nc1nc(=O)n([C@H]2C[C@H](O)[C@@H](CO)O2)cc1F [5-Fluoro-2'-deoxycytidine] | -8.98%
66 | CC(=O)N(O)[C@@H]1c2cc(C#N)ccc2OC(C)(C)[C@H]1O | -2.73%
67 | CCNC(=O)Nc1ccc(-c2nc3c(c(N4CCOC[C@@H]4C)n2)CCN(C2COC2)C3)cc1 | -12.3%
68 | CCN(CC)CCCCC(NC(=O)c1ccc([N+](=O)[O-])cc1)c1ccccc1 (stereo unspecified) [nibentan] | 1.83%
69 | O=C(c1ccc(Nc2nccc(-c3cc4ccccc4s3)n2)cc1)N1CCC(N2CCCC2)CC1 | -14.3%
70 | Cc1noc(C)c1-c1ccc(-c2cc(C(N)=O)c(NC(N)=O)s2)c(O[C@H]2CCNC2)c1 | 3.93%
71 | CCCCCCCCCCCCCCCC[N+](C)(C)Cc1ccccc1 [Benzyldimethylhexadecylammonium chloride hydrate] | -4.92%
72 | O=[N+]([O-])c1ccc(O)c2ncccc12 | -2.33%
73 | OCCN1CCN(CCCN2c3ccccc3Sc3ccc(C(F)(F)F)cc32)CC1 | 3.6%
74 | CC(=O)Nc1ncc([N+](=O)[O-])s1 | -3.04%
75 | COC(=O)/C=C/c1cc(O)ccc1O [erbstatin-analog] | -11.6%
76 | Cc1ccc(S(=O)(=O)NC(=O)NN2CC3CCCC3C2)cc1 (stereo unspecified) | 1.34%
